Experimental data: the supplement of paper PMC11732987, “Enantioselective OTUD7B fragment discovery through chemoproteomics screening and high-throughput optimisation” (Communications Chemistry, 2025)

Columns and labels:
Assay in all cases: log2 ratio of Biotin-Ahx-Ub-VS probe labelling (fragment/DMSO); higher = less target engagement (more negative = stronger competition), active = hit call of the paper (q ≤ 0.05, log2 ratio ≤ -1)
Conditions in all cases: compound concentration: 200 uM; treatment time: 3 h
USP42 = target: T1, USP42 (UniProt Q9H9J4)
T1 sequence (whole entry): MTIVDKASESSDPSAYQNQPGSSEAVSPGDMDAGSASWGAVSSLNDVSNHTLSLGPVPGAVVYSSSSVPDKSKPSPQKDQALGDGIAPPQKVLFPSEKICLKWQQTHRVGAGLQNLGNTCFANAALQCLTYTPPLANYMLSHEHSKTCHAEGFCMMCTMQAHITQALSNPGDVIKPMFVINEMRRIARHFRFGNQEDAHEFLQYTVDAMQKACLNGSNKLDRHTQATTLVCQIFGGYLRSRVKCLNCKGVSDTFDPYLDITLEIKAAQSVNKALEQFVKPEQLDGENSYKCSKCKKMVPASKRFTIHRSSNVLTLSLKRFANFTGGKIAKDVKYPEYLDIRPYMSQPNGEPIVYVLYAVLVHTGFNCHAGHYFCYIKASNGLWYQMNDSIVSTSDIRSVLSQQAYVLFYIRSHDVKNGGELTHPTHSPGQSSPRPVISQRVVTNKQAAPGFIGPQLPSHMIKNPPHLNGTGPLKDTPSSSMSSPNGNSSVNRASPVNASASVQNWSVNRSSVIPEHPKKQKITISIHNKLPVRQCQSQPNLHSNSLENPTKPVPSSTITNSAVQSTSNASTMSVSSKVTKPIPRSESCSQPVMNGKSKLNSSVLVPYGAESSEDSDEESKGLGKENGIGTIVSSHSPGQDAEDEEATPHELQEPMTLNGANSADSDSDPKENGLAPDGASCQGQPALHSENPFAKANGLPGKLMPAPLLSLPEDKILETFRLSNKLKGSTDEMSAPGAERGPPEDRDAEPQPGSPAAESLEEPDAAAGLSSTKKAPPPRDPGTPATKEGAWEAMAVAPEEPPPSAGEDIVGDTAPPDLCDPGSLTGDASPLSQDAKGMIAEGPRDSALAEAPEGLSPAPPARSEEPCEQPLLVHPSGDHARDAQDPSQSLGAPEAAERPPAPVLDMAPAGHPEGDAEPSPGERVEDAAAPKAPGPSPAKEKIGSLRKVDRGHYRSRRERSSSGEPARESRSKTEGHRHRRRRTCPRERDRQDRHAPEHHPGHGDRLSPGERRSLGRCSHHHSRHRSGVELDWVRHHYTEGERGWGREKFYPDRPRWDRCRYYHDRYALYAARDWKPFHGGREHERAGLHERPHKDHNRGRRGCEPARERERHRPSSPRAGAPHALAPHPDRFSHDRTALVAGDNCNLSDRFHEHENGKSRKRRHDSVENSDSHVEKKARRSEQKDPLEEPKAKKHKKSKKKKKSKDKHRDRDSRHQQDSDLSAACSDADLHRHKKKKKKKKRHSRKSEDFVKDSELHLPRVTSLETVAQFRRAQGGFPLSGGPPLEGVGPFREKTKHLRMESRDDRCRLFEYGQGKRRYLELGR
Procedure, shortened: (§1)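 Global-median-normalised Spectronaut label-free quantities were compared by unpaired t-test, and values are average log2 ratios of fragment over vehicle. Only proteins with ≥2 unique peptides were used. HEK293T lysate (495 µg per sample) was treated in triplicate with fragment at 200 µM or vehicle for 3 h and then with Biotin-Ahx-Ub-VS at 0.5 µM final for 1 h. Labelled DUBs were then NeutrAvidin-enriched, digested with LysC and trypsin, and run by diaPASEF LC-MS/MS.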

USP46 = USP46 (UniProt P62068)
USP46, sequence (P62068 whole entry): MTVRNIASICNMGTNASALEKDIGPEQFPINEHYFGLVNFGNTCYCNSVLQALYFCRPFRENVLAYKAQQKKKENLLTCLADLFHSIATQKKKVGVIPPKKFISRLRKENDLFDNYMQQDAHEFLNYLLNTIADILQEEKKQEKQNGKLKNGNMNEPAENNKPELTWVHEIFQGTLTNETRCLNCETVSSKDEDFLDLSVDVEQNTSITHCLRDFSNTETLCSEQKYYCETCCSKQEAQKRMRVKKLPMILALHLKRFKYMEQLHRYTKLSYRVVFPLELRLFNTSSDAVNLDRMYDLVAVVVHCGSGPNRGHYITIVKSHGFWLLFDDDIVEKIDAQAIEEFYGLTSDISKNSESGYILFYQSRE
Procedure, shortened: as §1

USP47 = target: T2, USP47 (UniProt Q96K76)
T2 sequence (whole entry): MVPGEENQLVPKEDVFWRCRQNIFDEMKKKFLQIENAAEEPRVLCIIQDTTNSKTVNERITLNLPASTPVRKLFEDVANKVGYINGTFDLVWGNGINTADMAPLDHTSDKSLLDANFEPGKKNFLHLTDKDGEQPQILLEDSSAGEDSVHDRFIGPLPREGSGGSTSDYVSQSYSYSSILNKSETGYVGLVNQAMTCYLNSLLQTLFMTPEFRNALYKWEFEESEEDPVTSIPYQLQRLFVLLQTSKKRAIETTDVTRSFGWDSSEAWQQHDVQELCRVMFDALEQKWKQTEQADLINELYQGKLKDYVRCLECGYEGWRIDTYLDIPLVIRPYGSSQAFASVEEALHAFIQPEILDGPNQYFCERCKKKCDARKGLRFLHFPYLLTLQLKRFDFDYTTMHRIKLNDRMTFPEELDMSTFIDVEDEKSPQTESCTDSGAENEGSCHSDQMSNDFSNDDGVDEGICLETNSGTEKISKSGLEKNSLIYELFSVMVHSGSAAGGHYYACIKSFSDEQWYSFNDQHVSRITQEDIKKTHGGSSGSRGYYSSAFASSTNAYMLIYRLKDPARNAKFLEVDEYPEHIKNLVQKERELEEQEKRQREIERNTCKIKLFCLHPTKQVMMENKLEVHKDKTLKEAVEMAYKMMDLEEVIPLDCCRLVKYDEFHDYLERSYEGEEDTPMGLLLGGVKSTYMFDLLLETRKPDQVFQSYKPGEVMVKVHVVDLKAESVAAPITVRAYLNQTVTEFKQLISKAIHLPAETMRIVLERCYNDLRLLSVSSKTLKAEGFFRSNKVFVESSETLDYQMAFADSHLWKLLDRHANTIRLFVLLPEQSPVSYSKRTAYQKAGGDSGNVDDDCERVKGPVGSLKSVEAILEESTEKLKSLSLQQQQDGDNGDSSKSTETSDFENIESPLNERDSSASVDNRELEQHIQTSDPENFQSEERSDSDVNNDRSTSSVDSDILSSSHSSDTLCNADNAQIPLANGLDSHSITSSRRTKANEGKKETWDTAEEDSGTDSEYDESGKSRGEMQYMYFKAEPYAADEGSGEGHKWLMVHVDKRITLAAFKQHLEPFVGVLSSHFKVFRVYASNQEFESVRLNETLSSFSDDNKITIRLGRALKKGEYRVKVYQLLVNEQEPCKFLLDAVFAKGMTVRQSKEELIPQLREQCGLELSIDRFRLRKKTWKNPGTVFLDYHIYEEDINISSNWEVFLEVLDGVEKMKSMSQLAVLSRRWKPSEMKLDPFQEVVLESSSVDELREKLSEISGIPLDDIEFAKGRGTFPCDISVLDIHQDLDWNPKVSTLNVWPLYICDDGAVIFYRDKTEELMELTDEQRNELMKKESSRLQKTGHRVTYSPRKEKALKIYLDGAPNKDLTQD
Procedure, shortened: as §1

USP48 = target: T3, USP48 (UniProt Q86UV5)
T3 sequence (whole entry): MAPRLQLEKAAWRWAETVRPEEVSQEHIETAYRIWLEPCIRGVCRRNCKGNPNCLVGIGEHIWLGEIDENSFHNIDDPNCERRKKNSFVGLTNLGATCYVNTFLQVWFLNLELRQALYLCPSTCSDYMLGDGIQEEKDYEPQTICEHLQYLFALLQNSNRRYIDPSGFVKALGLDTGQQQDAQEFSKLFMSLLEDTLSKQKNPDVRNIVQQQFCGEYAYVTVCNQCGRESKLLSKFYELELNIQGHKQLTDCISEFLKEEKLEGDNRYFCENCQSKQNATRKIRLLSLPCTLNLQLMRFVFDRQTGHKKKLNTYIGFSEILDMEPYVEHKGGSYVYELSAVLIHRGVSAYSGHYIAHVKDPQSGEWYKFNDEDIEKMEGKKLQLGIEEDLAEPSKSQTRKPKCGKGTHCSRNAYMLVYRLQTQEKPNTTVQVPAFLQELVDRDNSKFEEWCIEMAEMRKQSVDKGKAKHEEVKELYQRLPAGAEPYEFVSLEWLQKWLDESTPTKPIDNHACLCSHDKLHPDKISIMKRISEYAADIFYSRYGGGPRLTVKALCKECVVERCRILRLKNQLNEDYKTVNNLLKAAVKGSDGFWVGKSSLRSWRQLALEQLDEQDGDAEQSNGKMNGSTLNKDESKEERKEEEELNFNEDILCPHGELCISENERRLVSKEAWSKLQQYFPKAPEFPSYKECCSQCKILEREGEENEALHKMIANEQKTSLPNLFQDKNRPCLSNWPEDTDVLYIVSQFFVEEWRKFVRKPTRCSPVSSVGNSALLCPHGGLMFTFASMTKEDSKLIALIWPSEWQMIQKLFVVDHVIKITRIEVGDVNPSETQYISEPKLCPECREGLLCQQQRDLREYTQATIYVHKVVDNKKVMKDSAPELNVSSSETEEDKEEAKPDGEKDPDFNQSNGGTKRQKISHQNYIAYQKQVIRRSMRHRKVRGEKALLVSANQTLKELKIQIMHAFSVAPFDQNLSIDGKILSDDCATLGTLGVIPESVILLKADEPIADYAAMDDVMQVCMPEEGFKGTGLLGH
Procedure, shortened: as §1

USP5 = target: T4, USP5 (UniProt P45974)
T4 sequence (whole entry): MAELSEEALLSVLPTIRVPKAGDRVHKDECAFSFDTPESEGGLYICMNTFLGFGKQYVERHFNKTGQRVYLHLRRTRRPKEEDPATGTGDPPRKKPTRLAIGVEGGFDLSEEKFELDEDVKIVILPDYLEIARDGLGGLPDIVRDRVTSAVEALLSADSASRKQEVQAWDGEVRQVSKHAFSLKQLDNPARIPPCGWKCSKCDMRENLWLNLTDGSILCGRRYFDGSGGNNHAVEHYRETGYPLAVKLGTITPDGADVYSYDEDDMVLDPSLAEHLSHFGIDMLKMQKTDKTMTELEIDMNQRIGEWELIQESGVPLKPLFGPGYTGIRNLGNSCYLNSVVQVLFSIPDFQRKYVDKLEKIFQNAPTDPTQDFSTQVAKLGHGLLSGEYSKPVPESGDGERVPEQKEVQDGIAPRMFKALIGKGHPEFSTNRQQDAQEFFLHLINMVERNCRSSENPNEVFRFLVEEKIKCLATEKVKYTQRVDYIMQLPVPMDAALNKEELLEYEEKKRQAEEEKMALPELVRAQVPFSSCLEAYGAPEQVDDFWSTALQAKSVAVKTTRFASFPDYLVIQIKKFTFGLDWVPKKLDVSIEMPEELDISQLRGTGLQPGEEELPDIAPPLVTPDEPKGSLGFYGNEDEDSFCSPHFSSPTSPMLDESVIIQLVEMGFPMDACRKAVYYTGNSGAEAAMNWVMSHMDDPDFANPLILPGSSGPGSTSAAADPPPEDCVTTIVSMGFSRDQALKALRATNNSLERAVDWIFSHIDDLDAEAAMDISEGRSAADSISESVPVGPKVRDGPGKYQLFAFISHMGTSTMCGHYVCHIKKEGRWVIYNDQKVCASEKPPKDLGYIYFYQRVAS
Procedure, shortened: as §1

USP54 = USP54 (UniProt Q70EL1)
USP54, sequence (Q70EL1 whole entry): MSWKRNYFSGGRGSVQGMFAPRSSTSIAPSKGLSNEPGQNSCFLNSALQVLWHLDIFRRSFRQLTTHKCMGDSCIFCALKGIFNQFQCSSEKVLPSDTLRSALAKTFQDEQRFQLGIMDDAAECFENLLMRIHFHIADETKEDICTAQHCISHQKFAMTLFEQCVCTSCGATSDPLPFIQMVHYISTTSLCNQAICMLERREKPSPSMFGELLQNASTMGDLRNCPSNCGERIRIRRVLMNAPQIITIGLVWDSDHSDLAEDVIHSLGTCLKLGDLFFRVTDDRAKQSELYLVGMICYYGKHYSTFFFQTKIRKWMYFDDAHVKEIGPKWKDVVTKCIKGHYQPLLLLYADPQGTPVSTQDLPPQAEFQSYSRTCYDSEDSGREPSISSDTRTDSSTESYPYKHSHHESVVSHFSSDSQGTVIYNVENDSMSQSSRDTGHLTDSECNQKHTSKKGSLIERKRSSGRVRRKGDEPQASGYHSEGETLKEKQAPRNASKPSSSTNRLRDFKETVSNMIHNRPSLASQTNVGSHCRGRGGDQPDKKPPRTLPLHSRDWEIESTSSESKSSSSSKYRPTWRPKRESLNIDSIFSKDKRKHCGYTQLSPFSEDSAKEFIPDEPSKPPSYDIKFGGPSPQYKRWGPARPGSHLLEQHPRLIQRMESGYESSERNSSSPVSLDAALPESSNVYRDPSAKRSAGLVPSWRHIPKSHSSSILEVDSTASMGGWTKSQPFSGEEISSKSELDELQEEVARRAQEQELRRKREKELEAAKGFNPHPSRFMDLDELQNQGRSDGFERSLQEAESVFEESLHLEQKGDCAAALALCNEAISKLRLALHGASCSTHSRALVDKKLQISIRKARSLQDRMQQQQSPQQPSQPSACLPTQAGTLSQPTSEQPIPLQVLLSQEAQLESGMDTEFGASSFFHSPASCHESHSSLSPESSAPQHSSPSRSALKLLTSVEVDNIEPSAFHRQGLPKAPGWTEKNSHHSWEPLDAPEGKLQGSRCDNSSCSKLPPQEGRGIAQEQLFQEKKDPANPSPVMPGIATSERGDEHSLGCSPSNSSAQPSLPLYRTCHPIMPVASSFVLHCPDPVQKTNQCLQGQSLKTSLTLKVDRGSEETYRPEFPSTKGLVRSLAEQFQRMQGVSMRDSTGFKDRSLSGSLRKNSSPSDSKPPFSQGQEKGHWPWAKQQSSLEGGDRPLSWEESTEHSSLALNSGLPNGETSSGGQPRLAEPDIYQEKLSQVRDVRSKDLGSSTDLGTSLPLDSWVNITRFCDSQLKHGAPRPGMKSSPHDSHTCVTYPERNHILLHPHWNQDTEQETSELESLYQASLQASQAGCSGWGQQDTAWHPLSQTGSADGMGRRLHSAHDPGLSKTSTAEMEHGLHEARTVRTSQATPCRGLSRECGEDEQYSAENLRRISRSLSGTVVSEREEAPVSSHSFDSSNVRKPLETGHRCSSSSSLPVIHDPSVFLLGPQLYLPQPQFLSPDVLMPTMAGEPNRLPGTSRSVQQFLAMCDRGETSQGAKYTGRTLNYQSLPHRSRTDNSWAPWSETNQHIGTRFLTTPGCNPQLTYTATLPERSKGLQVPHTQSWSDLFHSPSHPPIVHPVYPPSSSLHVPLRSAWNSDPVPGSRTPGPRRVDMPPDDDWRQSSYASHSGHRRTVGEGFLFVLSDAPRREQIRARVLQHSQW
Procedure, shortened: as §1

USP7 = USP7 (UniProt Q93009)
USP7, sequence (Q93009 whole entry, looked up): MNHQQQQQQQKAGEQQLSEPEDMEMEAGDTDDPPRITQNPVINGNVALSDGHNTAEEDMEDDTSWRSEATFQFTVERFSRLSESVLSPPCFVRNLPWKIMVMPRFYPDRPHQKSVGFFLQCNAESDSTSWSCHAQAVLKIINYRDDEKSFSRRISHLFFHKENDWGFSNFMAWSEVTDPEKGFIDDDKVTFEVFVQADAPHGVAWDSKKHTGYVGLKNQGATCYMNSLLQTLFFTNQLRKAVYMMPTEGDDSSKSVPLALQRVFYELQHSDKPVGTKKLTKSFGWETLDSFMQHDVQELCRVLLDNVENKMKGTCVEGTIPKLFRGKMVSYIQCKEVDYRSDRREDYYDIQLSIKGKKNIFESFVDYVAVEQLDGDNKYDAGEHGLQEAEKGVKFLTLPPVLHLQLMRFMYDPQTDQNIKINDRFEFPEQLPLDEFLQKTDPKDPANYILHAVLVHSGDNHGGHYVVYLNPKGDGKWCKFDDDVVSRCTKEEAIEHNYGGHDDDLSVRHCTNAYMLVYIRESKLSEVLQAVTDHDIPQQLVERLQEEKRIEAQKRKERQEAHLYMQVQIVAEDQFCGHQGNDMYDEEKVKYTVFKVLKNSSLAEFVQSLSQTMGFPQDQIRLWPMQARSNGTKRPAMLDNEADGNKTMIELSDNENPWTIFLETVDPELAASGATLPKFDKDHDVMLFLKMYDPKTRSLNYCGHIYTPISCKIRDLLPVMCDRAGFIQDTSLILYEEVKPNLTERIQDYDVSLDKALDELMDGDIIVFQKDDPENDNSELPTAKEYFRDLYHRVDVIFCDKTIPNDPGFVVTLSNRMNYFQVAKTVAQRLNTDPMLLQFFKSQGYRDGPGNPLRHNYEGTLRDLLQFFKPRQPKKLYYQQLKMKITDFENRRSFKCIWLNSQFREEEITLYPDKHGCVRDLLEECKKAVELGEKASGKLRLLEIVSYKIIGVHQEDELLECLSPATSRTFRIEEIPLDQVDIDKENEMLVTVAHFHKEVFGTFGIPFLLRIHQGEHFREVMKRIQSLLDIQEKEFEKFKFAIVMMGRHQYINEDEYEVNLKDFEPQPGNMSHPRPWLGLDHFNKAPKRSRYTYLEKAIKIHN
Procedure, shortened: as §1

USP8 = target: T5, USP8 (UniProt P40818)
T5 sequence (whole entry): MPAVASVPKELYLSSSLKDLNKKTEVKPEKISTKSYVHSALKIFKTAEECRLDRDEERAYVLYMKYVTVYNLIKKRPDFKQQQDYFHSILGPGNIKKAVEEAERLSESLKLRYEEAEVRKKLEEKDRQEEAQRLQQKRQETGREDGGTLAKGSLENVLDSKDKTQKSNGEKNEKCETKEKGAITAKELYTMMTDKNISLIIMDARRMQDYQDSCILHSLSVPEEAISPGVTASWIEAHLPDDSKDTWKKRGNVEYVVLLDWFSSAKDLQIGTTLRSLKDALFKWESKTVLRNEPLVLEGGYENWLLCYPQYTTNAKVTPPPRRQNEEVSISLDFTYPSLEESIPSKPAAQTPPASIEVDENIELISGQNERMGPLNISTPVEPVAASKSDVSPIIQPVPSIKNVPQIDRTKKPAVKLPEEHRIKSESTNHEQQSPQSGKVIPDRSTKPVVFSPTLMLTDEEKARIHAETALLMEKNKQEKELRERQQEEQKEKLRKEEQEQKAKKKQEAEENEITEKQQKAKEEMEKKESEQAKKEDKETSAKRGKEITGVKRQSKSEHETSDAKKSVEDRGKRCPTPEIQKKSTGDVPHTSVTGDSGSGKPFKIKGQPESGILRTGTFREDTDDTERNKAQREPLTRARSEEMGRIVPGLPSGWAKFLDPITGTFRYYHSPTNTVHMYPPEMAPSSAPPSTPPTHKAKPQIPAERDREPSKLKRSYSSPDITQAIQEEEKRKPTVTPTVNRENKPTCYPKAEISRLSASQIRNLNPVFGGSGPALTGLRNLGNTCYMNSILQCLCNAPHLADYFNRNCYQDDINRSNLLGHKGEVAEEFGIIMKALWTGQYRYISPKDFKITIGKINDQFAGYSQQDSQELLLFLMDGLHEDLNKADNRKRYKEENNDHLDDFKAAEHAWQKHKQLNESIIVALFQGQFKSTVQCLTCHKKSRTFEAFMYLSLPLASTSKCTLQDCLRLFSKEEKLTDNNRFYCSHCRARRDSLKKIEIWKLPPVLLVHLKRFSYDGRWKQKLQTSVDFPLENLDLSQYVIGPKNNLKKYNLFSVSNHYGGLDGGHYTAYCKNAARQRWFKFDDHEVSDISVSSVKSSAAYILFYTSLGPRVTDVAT
Procedure, shortened: as §1

USP9X = USP9X (UniProt Q93008)
Procedure, shortened: as §1

UniProt O00487 = target: UniProt O00487
UniProt O00487, sequence (O00487 whole entry): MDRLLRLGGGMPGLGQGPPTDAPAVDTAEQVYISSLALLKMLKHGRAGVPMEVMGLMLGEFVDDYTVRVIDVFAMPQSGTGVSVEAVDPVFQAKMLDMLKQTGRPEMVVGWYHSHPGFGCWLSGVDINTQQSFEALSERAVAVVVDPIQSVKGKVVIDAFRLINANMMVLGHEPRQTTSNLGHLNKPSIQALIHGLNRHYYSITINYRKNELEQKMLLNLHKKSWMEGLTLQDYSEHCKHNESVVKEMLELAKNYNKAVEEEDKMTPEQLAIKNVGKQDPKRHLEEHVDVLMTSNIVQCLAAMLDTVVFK
Procedure, shortened: as §1

Measured: log2 ratio of Biotin-Ahx-Ub-VS probe labelling

O=C(CCl)N1CCC(C(=O)N2CCCC2)CC1
inactive: USP42 -0.161 | USP46 0.0393 | USP47 -0.0567 | USP48 0.126 | USP5 -0.266 | USP54 -0.159 | USP7 -0.543 | USP8 -0.0342 | USP9X -0.0236 | UniProt O00487 -0.108
